Screens: PubChem, SRMLSC
In the library only some 6.3% were active in any assay of this set; here they are far more common.
NADH enzymes – inhibition of NAD/NADH coupling enzymes, library profiling; coupled PK/LDH NADH assays, four targets; IC50, µM (titrated, usually from 10 µM), inactives show at the top dose inhibition; 65,000 compounds, 0.02% hits;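 active = single-dose screening hits from any of four coupled enzyme assays that gave an IC50 when retested across doses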;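 also: the DPM-DC format reads NADH fluorescence rather than 340 nm absorbance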
Spn DPM-DC inh – blocks S. pneumoniae diphosphomevalonate decarboxylase | purified DPM-DC, PK/LDH coupled NADH fluorescence | calls only at 10 µM | 65,000 compounds, 0.49% hits;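 active = the 320 compounds with the highest percent inhibition in the single-dose primary screen, excluding strongly autofluorescent ones, cut at about 32% in these data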;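 also: kinetic rate of NADH fluorescence loss reporting ADP formed by the decarboxylase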
Spn MK inh – inhibitors of Streptococcus pneumoniae mevalonate kinase. purified MK, PK/LDH-coupled NADH absorbance 340 nm. inhibition, % at 10 µM. 65,000 compounds, 0.48% hits;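 active = ranked among the strongest by inhibition in the single 10 µM screen, a fixed top-ranked set picked for dose follow-up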
PMK inhibit – S. pneumoniae PMK inhibition; purified PMK, PK/LDH-coupled NADH absorbance 340 nm; inhibition, % at 10 µM; 65,000 compounds, 0.49% hits; AID 539;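 active = top-ranked compounds by inhibition in the single 10 µM screen, taking a fixed number of the strongest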;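 also: 0% = full reaction with DMSO carrier and 100% = background rate without enzyme reaction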
Fluor 339 460 – intrinsic fluorescence of library compounds, ex339/em460 – biochemical, MLSMR library, data from DPM-DC assay, artefact control, profiling panel | compound autofluorescence, ex339/em460 nm, NADH buffer; stronger effect = higher value; 1 = no-compound wells, NADH background | AID 709 | 65,000 compounds, 5.5% hits | fluorescence fold increase at 10 µM;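 active = at 10 µM, mean starting fluorescence two-fold or more over control wells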;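 also: signal is the first read of a kinetic run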
A340 absorber – absorbance at 340 nm; compound absorbance at 340 nm, fold over control; fold change at 10 µM; 65,000 tested, under 10 active; AID 708;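 active = at 10 µM dose, initial 340 nm absorbance at least 2 fold that of control wells; inactive = change under 2 fold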;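 also: initial absorbance extrapolated from kinetic A340 decline of NADH oxidation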
Numbers without * were called inactive; i = inactive; / = not tested or not shown; + = active, no number; [ ] = another dose, or the depositor's remark.

SMILES	NADH enzymes	Spn DPM-DC inh	Spn MK inh	PMK inhibit	Fluor 339 460	A340 absorber
Cc1cc(N2CCOCC2)nc2cc(O)ccc12	4%	/	5	3	2.2*	1.1
CCCn1nc(-c2nnc(-c3ccc(C)c(C)c3)o2)c2ccccc2c1=O	7%	i	7	13	1.1	1
O=C(CCCc1c[nH]c2ccccc12)N1CCN(c2ccc(N3CCOCC3)nn2)CC1	3%	/	5	1	2.1*	1
CCC(=O)N(Cc1ccco1)c1nc(-c2cc(OC)ccc2OC)cs1	4%	i	5	5	1	1
O=C(CCc1nc(-c2ccccc2F)no1)NCCN1CCc2ccccc2C1	26%	+	0	14	0.39	1
Cn1c(NC(=O)C2CCCO2)cc(=O)n(C)c1=O (configuration not stated)	6%	i	7	12	1.1	1
O=C(c1cc2nc(-c3ccco3)cc(C(F)(F)F)n2n1)N1CCc2ccccc2C1	20%	/	10	30*	2.2*	1.1
O=C(CSc1nc2sc3c(c2c(=O)n1-c1ccccc1)CCCC3)NCc1ccco1	11%	i	10	12	1.7	1.1
CCCCCCn1cnc2c(c1=O)c1nc3ccccc3nc1n2Cc1cccs1	6%	i	3	5	2.3*	1.1
Cc1cc2cc(CN(CCCO)S(=O)(=O)c3cccc4nsnc34)c(=O)[nH]c2cc1C	10%	i	12	19	1.1	1.1
CSc1nnc(-c2ccc(O)cc2)n1C	5%	i	0	16	1	1
CCOC(=O)c1c(-c2ccc(C)s2)csc1NC(=O)c1ccco1	4%	i	0	4	3.5*	1.1
CC(=O)N1CCc2cc(S(=O)(=O)NC(CC(C)C)C(=O)N3CCn4c3nc3ccccc34)ccc21 (configuration not stated)	3%	i	0	12	1.1	0.99
O=C(c1cccc(N2C(=O)C3CC=CCC3C2=O)c1)N1CCN(c2ccccc2)CC1 (configuration not stated)	7%	i	0	22	0.97	0.99
CCOC(=O)c1c(CNCCN(CC)CC)n(C)c2cc(Br)c(OC)cc12	7%	i	7	13	1.1	0.99
COc1ccc(-c2nnc(SCC(=O)NC(C)c3ccccc3)o2)cc1 (configuration not stated)	2%	i	11	9	1.1	1
COC(=O)c1c(NC(=O)c2ccoc2C)sc2c1CCC2	14%	+	5	4	2.4*	1.1
CCNc1oc(-c2cccc3ccccc23)nc1C#N	4%	/	8	0	2.1*	1.1
COc1cccc(N2CCN(Cc3cccnc3)CC2)c1	6%	i	51*	0	1	1.1
CCCCn1c2nc3ccccc3nc2c2c(=O)n(CCC)cnc21	9%	/	7	11	3.9*	1.1
COc1cc(C2C(C(=O)N3CCOCC3)=C(C)NC3=C2C(=O)CCC3)ccc1OC(C)=O (configuration not stated)	10%	/	3	16	3.7*	1.1
CCCCP(=O)(CCCC)c1ccccc1C(=O)O	2%	i	8	1	1	0.99
Cc1noc(C)c1CSc1cc(C)c2ccccc2n1	9%	i	10	16	1	1
CCOc1cc(C2/C(=C(\O)c3cc(C)ccc3C)C(=O)C(=O)N2CCN(C)C)ccc1O (configuration not stated)	11%	i	8	0	1.7	1.1
COc1ccc2[nH]c(=O)c(-c3noc(-c4ccccc4)n3)cc2c1	4%	/	7	0	3.6*	1
SMILES	NADH enzymes	Spn DPM-DC inh	Spn MK inh	PMK inhibit	Fluor 339 460	A340 absorber
CCn1cc(C(=O)NCc2ccco2)c(=O)c2cc(F)c(N3CCN(C(=O)c4ccco4)CC3)cc21	4%	+[fluoresces]	3	10	2.4*	1
c1ccc(-n2c(-c3ccncc3)nnc2-c2cccs2)cc1	10%	i	10	11	1.3	1
O=C1CC(c2ccccc2)Cc2nc(N3CCc4ccccc43)ncc21 (configuration not stated)	4%	/	4	16	3*	1
CC(C)Cn1nc(NC(=O)C2CCCO2)c2cc3ccccc3nc21 (configuration not stated)	6%	i	7	2	2.1*	1.1
CCCCOC(=O)Sc1nc2ccccc2o1	5%	i	9	7	1.1	1
COc1ccc(-c2csc(N(CC3CCCO3)C(=O)c3ccco3)n2)cc1 (configuration not stated)	5%	i	12	3	2.7*	1.1
Cc1cc(O)c(NC(=O)c2ccc(Br)o2)cc1C	11%	i	8	5	1	1
O=c1oc(-c2cccs2)nc2sc3c(c12)CCCCC3	5%	/	2	8	2.1*	1
O=C1CCCc2nn(-c3ccccc3)c(-c3ccncc3)c21	6%	i	0	17	1.1	0.99
Cc1ccc(CNC(=O)c2cc3c(=O)n4cccc(C)c4nc3n(CC3CCCO3)c2=N)cc1 (configuration not stated)	5%	/	10	0	4*	1
COC(=O)c1cc(COc2ccc3ccc(=O)oc3c2)c(C)o1	5%	/	10	0	2.1*	1.1
COc1ccc(Nc2oc(-c3cccs3)nc2C#N)cc1	9%	i	0	2	1.9	1.1
c1ccn2c(CNc3ncnc4sccc34)nnc2c1	6%	i	0	17	1	1
Cc1ccc2cc3c(NC(=O)CC(C)C)nn(C)c3nc2c1	6%	i	15	0	2	1
CCCCc1c(C)c2ccc(OCC(C)=O)cc2oc1=O	2%	/	0	4	2.3*	1.1
CCOC(=O)c1oc2ccccc2c1NC(=O)COc1cccc(OC)c1	8%	i	3	11	2.9*	1.1
CN(C)C(=O)CSc1cccc2cccnc12	7%	/	7	6	3.9*	1
Cc1cccc(C)c1NC(=O)C(c1ccccc1)N1CCC2(CC1)OCCO2 (configuration not stated)	5%	i	3	12	1	0.99
CCOC(=O)C1CCN(c2ncnc3c2[nH]c2cccc(OC)c23)CC1	13%	/	9	16	3.7*	1.1
CCOC(=O)Nc1sc2c(c1C(=O)OCC)CCC2	2%	i	2	3	1.1	1
FC(F)(F)c1cccc(N2CCN(Cc3cccnc3)CC2)c1	9%	i	56*	1	1	1
O=C(CN1CCc2ccccc2C1)N1CCN(S(=O)(=O)c2ccccc2)CC1	5%	i	1	15	1	1
Cc1ccc(C2C3=C(CC(C)(C)CC3=O)NC3=C2C(=O)CC(C)(C)C3)o1	9%	i	10	13	1.1	1
COC(=O)c1ccc(-c2sc3nc(N4CCOCC4)c4c(c3c2N)CCCC4)o1	1%	/	1	0	2.5*	1
